Experimental data reported in PubChem BioAssay AID1159580 (chemical genetic matrix, 2015).
Screen size: about 5,500 compounds; about 2,000 (36%) were called active. Inconclusive results (about 18%) are left out. No stated cut-off is given here; in the data, active means normalized growth mostly below about 0.91 (no sharp cut-off); inconclusive means no clear call, values can overlap the other calls; inactive means mostly above about 0.92. This is one part of the list.

Test: chemical genetic growth profiling, strain panel (AID 1159580);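 further: tested at 20 µM; growth read once vehicle control cultures reached saturation at 30 °C; 1 = growth at the plate median or of vehicle wells; lower values mean less growth of the strain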
Conditions: growth OD
[1] = S. cerevisiae deletion strains, locus YDL101C, strain DUN1, hits give low values
[2] = S. cerevisiae deletion strains, locus YHR030C, strain SLT2, hits give low values
[3] = S. cerevisiae deletion strains, locus YJL095W, strain BCK1, hits give low values
[4] = S. cerevisiae deletion strains, locus YOR061W, strain CKA2, hits give low values

Measured: normalized growth

O=C(Nc1ccc(F)cc1F)c1cc(Cl)ccc1O
inactive: S. cerevisiae deletion strains, locus YAR019C, strain CDC15, hits give low values 0.935 | S. cerevisiae deletion strains, locus YBL105C, strain PKC1, hits give low values 0.933 | S. cerevisiae deletion strains, locus YBR135W, strain CKS1, hits give low values 0.943 | S. cerevisiae deletion strains, locus YBR136W, strain MEC1, hits give low values 0.94 | S. cerevisiae deletion strains, locus YBR160W, strain CDC28, hits give low values 0.945 | S. cerevisiae deletion strains, locus YDL017W, strain CDC7, hits give low values 0.935 | S. cerevisiae deletion strains, locus YDL028C, strain MPS1, hits give low values 0.937 | [1] 0.979 | S. cerevisiae deletion strains, locus YDL108W, strain KIN28, hits give low values 0.936 | S. cerevisiae deletion strains, locus YDL132W, strain cdc53, hits give low values 0.97 | S. cerevisiae deletion strains, locus YDL214C, strain PRR2, hits give low values 0.876 | S. cerevisiae deletion strains, locus YDR052C, strain DBF4, hits give low values 0.926 | S. cerevisiae deletion strains, locus YDR054C, strain cdc34, hits give low values 0.928 | S. cerevisiae deletion strains, locus YDR226W, strain ADK1, hits give low values 0.931 | S. cerevisiae deletion strains, locus YDR477W, strain SNF1, hits give low values 0.947 | S. cerevisiae deletion strains, locus YER123W, strain YCK3, hits give low values 0.864 | S. cerevisiae deletion strains, locus YER133W, strain GLC7, hits give low values 0.9 | S. cerevisiae deletion strains, locus YFL009W, strain cdc4, hits give low values 0.923 | S. cerevisiae deletion strains, locus YFL029C, strain CAK1, hits give low values 0.941 | S. cerevisiae deletion strains, locus YFR003C, strain YPI1, hits give low values 0.929 | S. cerevisiae deletion strains, locus YFR019W, strain FAB1, hits give low values 0.933 | S. cerevisiae deletion strains, locus YFR028C, strain CDC14, hits give low values 0.925 | S. cerevisiae deletion strains, locus YGR040W, strain KSS1, hits give low values 0.952 | S. cerevisiae deletion strains, locus YGR052W, strain FMP48, hits give low values 1 | S. cerevisiae deletion strains, locus YGR092W, strain DBF2, hits give low values 0.683 | [2] 0.927 | S. cerevisiae deletion strains, locus YHR079C, strain IRE1, hits give low values 0.845 | S. cerevisiae deletion strains, locus YHR082C, strain KSP1, hits give low values 0.989 | S. cerevisiae deletion strains, locus YHR205W, strain SCH9, hits give low values 0.694 | S. cerevisiae deletion strains, locus YIL147C, strain SLN1, hits give low values 0.938 | [3] 0.877 | S. cerevisiae deletion strains, locus YJL128C, strain PBS2, hits give low values 0.918 | S. cerevisiae deletion strains, locus YJL157C, strain FAR1, hits give low values 0.827 | S. cerevisiae deletion strains, locus YJR016C, strain ILV3, hits give low values 0.939 | S. cerevisiae deletion strains, locus YJR066W, strain TOR1 (second series), hits give low values 0.952 | S. cerevisiae deletion strains, locus YJR066W, strain TOR1, hits give low values 1.03 | S. cerevisiae deletion strains, locus YKL048C, strain ELM1, hits give low values 0.935 | S. cerevisiae deletion strains, locus YKL067W, strain YNK1, hits give low values 0.884 | S. cerevisiae deletion strains, locus YKL101W, strain HSL1, hits give low values 0.961 | S. cerevisiae deletion strains, locus YKL193C, strain SDS22, hits give low values 0.941 | S. cerevisiae deletion strains, locus YKL203C, strain TOR2, hits give low values 1.03 | S. cerevisiae deletion strains, locus YLR113W, strain HOG1, hits give low values 0.98 | S. cerevisiae deletion strains, locus YLR133W, strain CKI1, hits give low values 0.889 | S. cerevisiae deletion strains, locus YLR403W, strain SFP1, hits give low values 0.708 | S. cerevisiae deletion strains, locus YML070W, strain DAK1, hits give low values 0.936 | S. cerevisiae deletion strains, locus YMR001C, strain CDC5, hits give low values 0.94 | S. cerevisiae deletion strains, locus YMR205C, strain PFK2 (second series), hits give low values 0.901 | S. cerevisiae deletion strains, locus YMR277W, strain FCP1, hits give low values 0.952 | S. cerevisiae deletion strains, locus YNL006W, strain LST8, hits give low values 0.938 | S. cerevisiae deletion strains, locus YNL020C, strain ARK1, hits give low values 0.84 | S. cerevisiae deletion strains, locus YNL161W, strain CBK1, hits give low values 0.934 | S. cerevisiae deletion strains, locus YNL183C, strain NPR1, hits give low values 1.02 | S. cerevisiae deletion strains, locus YNL207W, strain RIO2, hits give low values 0.944 | S. cerevisiae deletion strains, locus YNL222W, strain SSU72, hits give low values 0.939 | S. cerevisiae deletion strains, locus YNL307C, strain MCK1 (second series), hits give low values 0.857 | S. cerevisiae deletion strains, locus YOL078W, strain AVO1, hits give low values 0.939 | S. cerevisiae deletion strains, locus YOL136C, strain PFK27, hits give low values 0.909 | [4] 0.89 | S. cerevisiae deletion strains, locus YOR119C, strain RIO1, hits give low values 1.01 | S. cerevisiae deletion strains, locus YOR231W, strain MKK1, hits give low values 0.996 | S. cerevisiae deletion strains, locus YOR329C, strain SCD5, hits give low values 0.939 | S. cerevisiae deletion strains, locus YPL031C, strain PHO85, hits give low values 0.928 | S. cerevisiae deletion strains, locus YPL153C, strain RAD53, hits give low values 0.922 | S. cerevisiae deletion strains, locus YPL204W, strain HRR25, hits give low values 0.915 | S. cerevisiae deletion strains, locus YPL209C, strain IPL1, hits give low values 0.937 | S. cerevisiae deletion strains, locus YPL256C, strain CLN2, hits give low values 0.927 | S. cerevisiae deletion strains, locus YPR025C, strain CCL1, hits give low values 0.945 | S. cerevisiae deletion strains, locus YPR106W, strain ISR1, hits give low values 0.94 | S. cerevisiae deletion strains, locus YPR111W, strain DBF20, hits give low values 0.947 | S. cerevisiae deletion strains, strain NNK1, hits give low values 0.965 | S. cerevisiae deletion strains, strain TSCII, hits give low values 0.934

COP(=O)(NC(C)=O)SC (configuration not stated)
inactive: S. cerevisiae deletion strains, locus YAL013W, strain DEP1, hits give low values 1.01 | S. cerevisiae deletion strains, locus YBR021W, strain FUR4, hits give low values 1 | S. cerevisiae deletion strains, locus YBR229C, strain ROT2, hits give low values 1.01 | S. cerevisiae deletion strains, locus YCL029C, strain bik1, hits give low values 1 | S. cerevisiae deletion strains, locus YDL035C, strain GPR1, hits give low values 1.01 | S. cerevisiae deletion strains, locus YDL074C, strain BRE1, hits give low values 1.04 | [1] 1.01 | S. cerevisiae deletion strains, locus YDL134C, strain PPH21, hits give low values 1.01 | S. cerevisiae deletion strains, locus YDL185W, strain tfp1, hits give low values 1 | S. cerevisiae deletion strains, locus YDL192W, strain arf1, hits give low values 0.996 | S. cerevisiae deletion strains, locus YDR101C, strain arx1, hits give low values 1 | S. cerevisiae deletion strains, locus YDR150W, strain NUM1, hits give low values 0.997 | S. cerevisiae deletion strains, locus YDR162C, strain NBP2, hits give low values 1.04 | S. cerevisiae deletion strains, locus YDR318W, strain mcm21, hits give low values 0.996 | S. cerevisiae deletion strains, locus YDR388W, hits give low values 0.983 | S. cerevisiae deletion strains, locus YDR502C, strain sam2, hits give low values 0.996 | S. cerevisiae deletion strains, locus YEL061C, strain CIN8, hits give low values 1 | S. cerevisiae deletion strains, locus YER110C, hits give low values 0.994 | S. cerevisiae deletion strains, locus YER155C, strain BEM2, hits give low values 1.01 | S. cerevisiae deletion strains, locus YER167W, strain BCK2, hits give low values 0.989 | S. cerevisiae deletion strains, locus YGL078C, strain dbp3, hits give low values 0.994 | S. cerevisiae deletion strains, locus YGL086W, strain mad1, hits give low values 0.994 | S. cerevisiae deletion strains, locus YGL248W, strain PDE1, hits give low values 1 | S. cerevisiae deletion strains, locus YGR078C, strain PAC10, hits give low values 1.04 | S. cerevisiae deletion strains, locus YGR135W, strain pre9, hits give low values 1 | S. cerevisiae deletion strains, locus YGR229C, strain SMI1, hits give low values 1.04 | S. cerevisiae deletion strains, locus YGR252W, strain gcn5, hits give low values 0.976 | [2] 1.01 | S. cerevisiae deletion strains, locus YHR079C, strain IRE1 (second series), hits give low values 0.998 | S. cerevisiae deletion strains, locus YHR094C, strain hxt1, hits give low values 0.991 | S. cerevisiae deletion strains, locus YHR129C, strain ARP1, hits give low values 1.01 | S. cerevisiae deletion strains, locus YHR200W, strain rpn10, hits give low values 1 | S. cerevisiae deletion strains, locus YIL066C, strain RNR3, hits give low values 1.04 | S. cerevisiae deletion strains, locus YIL073C, strain SPO22, hits give low values 1.03 | S. cerevisiae deletion strains, locus YIL125W, strain kgd1, hits give low values 0.997 | S. cerevisiae deletion strains, locus YIR030C, strain dcg1, hits give low values 1 | [3] 1.01 | S. cerevisiae deletion strains, locus YJL134W, strain LCB3, hits give low values 1 | S. cerevisiae deletion strains, locus YJL168C, strain set2, hits give low values 0.989 | S. cerevisiae deletion strains, locus YJL187C, strain SWE1 (second series), hits give low values 1.01 | S. cerevisiae deletion strains, locus YJR043C, strain POL32, hits give low values 1.02 | S. cerevisiae deletion strains, locus YJR075W, strain HOC1, hits give low values 1.03 | S. cerevisiae deletion strains, locus YKL009W, strain mrt4, hits give low values 1.01 | S. cerevisiae deletion strains, locus YKL068W, hits give low values 1.01 | S. cerevisiae deletion strains, locus YKL085W, strain MDH1 (second series), hits give low values 0.997 | S. cerevisiae deletion strains, locus YKL085W, strain MDH1, hits give low values 0.997 | S. cerevisiae deletion strains, locus YKL190W, strain CNB1, hits give low values 1.03 | S. cerevisiae deletion strains, locus YKR001C, strain vps1, hits give low values 0.996 | S. cerevisiae deletion strains, locus YLR039C, strain RIC1, hits give low values 1.05 | S. cerevisiae deletion strains, locus YLR058C, strain SHM2, hits give low values 1.01 | S. cerevisiae deletion strains, locus YLR102C, strain apc9, hits give low values 0.994 | S. cerevisiae deletion strains, locus YLR262C, strain YPT6, hits give low values 1.02 | S. cerevisiae deletion strains, locus YLR268W, strain sec22, hits give low values 0.999 | S. cerevisiae deletion strains, locus YLR330W, strain CHS5, hits give low values 1.01 | S. cerevisiae deletion strains, locus YLR342W, strain FKS1 (second series), hits give low values 1.01 | S. cerevisiae deletion strains, locus YLR371W, strain rom2, hits give low values 1 | S. cerevisiae deletion strains, locus YLR418C, strain cdc73, hits give low values 0.998 | S. cerevisiae deletion strains, locus YML016C, strain PPZ1, hits give low values 1.01 | S. cerevisiae deletion strains, locus YML032C, strain rad52, hits give low values 0.999 | S. cerevisiae deletion strains, locus YML124C, strain tub3, hits give low values 0.997 | S. cerevisiae deletion strains, locus YMR078C, strain ctf18, hits give low values 0.995 | S. cerevisiae deletion strains, locus YMR223W, strain ubp8, hits give low values 1 | S. cerevisiae deletion strains, locus YMR263W, strain SAP30, hits give low values 1.04 | S. cerevisiae deletion strains, locus YMR307W, strain GAS1, hits give low values 1.05 | S. cerevisiae deletion strains, locus YNL067W, strain RPL9B, hits give low values 1.03 | S. cerevisiae deletion strains, locus YNL128W, strain TEP1, hits give low values 1.01 | S. cerevisiae deletion strains, locus YNL153C, strain GIM3, hits give low values 1.02 | S. cerevisiae deletion strains, locus YNL233W, strain BNI4, hits give low values 1.01 | S. cerevisiae deletion strains, locus YNL250W, strain rad50, hits give low values 0.986 | S. cerevisiae deletion strains, locus YNL271C, strain bni1, hits give low values 0.993 | S. cerevisiae deletion strains, locus YNL298W, strain CLA4, hits give low values 0.995 | S. cerevisiae deletion strains, locus YNL307C, strain MCK1, hits give low values 0.995 | S. cerevisiae deletion strains, locus YNL322C, strain KRE1, hits give low values 1.01 | S. cerevisiae deletion strains, locus YNR052C, strain pop2, hits give low values 0.998 | S. cerevisiae deletion strains, locus YOL006C, strain TOP1, hits give low values 1.05 | S. cerevisiae deletion strains, locus YOL012C, strain htz1 0.88 | S. cerevisiae deletion strains, locus YOL147C, strain pex11, hits give low values 0.988 | [4] 1.01 | S. cerevisiae deletion strains, locus YOR069W, strain VPS5, hits give low values 1.01 | S. cerevisiae deletion strains, locus YOR136W, strain idh2, hits give low values 1 | S. cerevisiae deletion strains, locus YOR144C, strain elg1, hits give low values 0.995 | S. cerevisiae deletion strains, locus YOR184W, strain ser1, hits give low values 1.01 | S. cerevisiae deletion strains, locus YOR316C, strain cot1, hits give low values 0.999 | S. cerevisiae deletion strains, locus YPL055C, strain LGE1, hits give low values 1.09 | S. cerevisiae deletion strains, locus YPL241C, strain CIN2, hits give low values 1.01 | S. cerevisiae deletion strains, locus YPR119W, strain clb2, hits give low values 0.993 | S. cerevisiae deletion strains, locus YPR141C, strain kar3, hits give low values 0.994 | S. cerevisiae deletion strains, locus YPR163C, strain tif3, hits give low values 0.998 | S. cerevisiae deletion strains, locus YPR167C, strain met16, hits give low values 0.997 | S. cerevisiae deletion strains, strain wtn01, hits give low values 0.993 | S. cerevisiae strains, strain wild type, hits give low values 1.01
